# Results: PubChem BioAssay (Tox21)
# Inconclusive results are not listed. A number with no mark means an inactive call. Calls come from the whole dose curve; as a rule, active = well fitted cell-killing curve with a large enough effect in the repeat runs; inconclusive = weak or mixed curves, or effect the other way; inactive = flat fitted curve, though single readings scatter.
# Experiment: qHTS RealTime-Glo MT Cell Viability Assay in HEK293 cells - 0 hour (AID 1224880); note: top concentration of the series differs between compounds; nearly all actives have a fitted effect of over 45% in size
# Settings: RealTime-Glo luminescence; series mostly up to 76.8 µM; activity change, negative = cytotoxicity: at the top concentration
# Description: U.S. Tox21 Program National Center for Advancing Translational Sciences [NCATS] NIH Chemical Genomics Center [NCGC] U.S. Environmental Protection Agency [EPA] National Institutes of Environmental Health Sciences [NIEHS] National Toxicology Program [NTP] U.S. Food and Drug Administration [FDA] Tox21 Assay Overview: Measure of cell viability is critical in the cell-base assay. Analysis of cell viability is necessary for the characterization of cell responses to cytotoxic drugs and environmental stress. A RealTime-Glo MT Cell Viability Assay to monitor cell viability in real time of continues cell culture during 40 hours of compound treatment was used to screen Tox21 10K library compounds in Hek293 cells. The RealTime-Glo MT Cell Viability Assay is a nonlytic, homogeneous, bioluminescent method to measure cell viability in real time using a simple, plate-based method. The assay involves adding NanoLuc luciferase and a cell-permeant prosubstrate to cells in culture. Viable cells reduce the proprietary prosubstrate to generate a substrate for NanoLuc luciferase. This substrate diffuses from cells into the surrounding culture medium, where it is rapidly used by the NanoLuc Enzyme to produce a luminescent signal. The signal correlates with the number of viable cells, making the assay well suited for cytotoxicity studies.
# Tox21 Assay Protocol Summary: The mixture of Hek293 cell suspension and reagents were dispensed at 600cells/6 ul/well in 1536-well tissue culture treated black solid bottom plates using a Multidrop dispenser. After the assay plates were incubated at a 37 C/5% CO2 incubator for 5 hours, 23 nL of compounds dissolved in DMSO, positive and negative controls was transferred to the assay plate by a pintool work station. The plates were incubated at 37 C for 40 hours. The luminescence intensity were measured at 0h, 8h, 16h, 24h, 32h and 40h time points using ViewLux plate reader during compound treatment.
# % is set by controls: 0 for no effect and ±100 for the full control effect.
row,SMILES,"activity change, negative = cytotoxicity"
1,C#CCN[C@@H]1CCc2ccccc21,-5.64% [at 35.3 µM]
2,CC(=O)OCC(=O)Nc1cc(C#N)cc(NC(=O)COC(C)=O)c1Cl,6.26% [at 35.3 µM]
3,CC(N)CCCC(C)(C)O (stereo not given),0.553% [at 35.3 µM]
4,CC1(C)[C@H]2CC[C@](C)(C2)[C@H]1O,-3.82%
5,Cc1cccc(Cl)c1,-2.06%
6,COC(=O)CCCCC(CCSS/C(CCO)=C(\C)N(C=O)Cc1cnc(C)nc1N)SC(C)=O (stereo not given),-1.65% [at 35.3 µM]
7,O=C1OCCO1,-0.393%
8,C/C(=C1\CCOC(=O)S1)N(C=O)Cc1cnc(C)nc1N,16.3% [at 35.3 µM]
9,CC12CCC(C1)C(C)(C)C2O (stereo not given),0.538%
10,CCN(CC)CCN,-0.315% [at 35.3 µM]
11,N#CCC(=O)NN,1.89% [at 35.3 µM]
12,CC(C)NC(=O)c1ccc(C=O)cc1,3.44% [at 35.3 µM]
13,CC(C)=CCC/C(C)=C/COC=O,3.56%
14,O=Cc1ccccc1Cl,-8.83%
15,CCCCOC(=O)C(C)O (stereo not given),2%
16,c1ccc(B(c2ccccc2)c2ccccc2)cc1,-6.76%
17,CC(=O)O[Si](C)(OC(C)=O)OC(C)=O,-1.82%
18,CSc1cnccn1,8.7%
19,CCNC(=O)NCc1cccc(Cl)c1,-1.23% [at 35.3 µM]
20,COc1cc2c(cc1OC)CN(C(=O)[C@H](C)N[C@@H](CCc1ccccc1)C(=O)O)[C@H](C(=O)O)C2,-4.65% [at 35.3 µM]

row,SMILES,"activity change, negative = cytotoxicity"
1,C[Si]1(C)O[Si](C)(C)O[Si](C)(C)O[Si](C)(C)O[Si](C)(C)O1,16.2%
2,CC(CO)(CO)CO,3.91%
3,CCCC(CC)c1ccccc1 (stereo not given),19%
4,OC[C@@H](O)C(O)[C@@H](O)CO (stereo not given in full),-6.05%
5,Cc1c(C(=O)c2c[nH]n(C)c2=O)ccc(S(C)(=O)=O)c1C1=NOCC1,12% [at 35.3 µM]
6,CO[Si](CCCn1c(=O)n(CCC[Si](OC)(OC)OC)c(=O)n(CCC[Si](OC)(OC)OC)c1=O)(OC)OC,0.304% [at 35.3 µM]
7,CN(C)CCCO[C@@H]1[C@H]2OC(C)(C)O[C@H]2O[C@@H]1C(O)CO (stereo not given in full),4.41% [at 35.3 µM]
8,CN1CCOC(c2ccccc2)c2ccccc2C1 (stereo not given),6.92% [at 35.3 µM]
9,OCC(O)CN1CCN(c2ccccc2)CC1 (stereo not given),-2.42% [at 35.3 µM]
10,CC(C)Cn1cnc2c1c(=O)n(C)c(=O)n2C,0.593% [at 35.3 µM]
11,c1ccc(-c2nn[nH]n2)cc1,-6.12%
12,Cc1ccc2c(c1)C(=O)c1ccccc1C2=O,4.42%
13,CCCCCC(C)O (stereo not given),16.2%
14,CCC(C)C(C)=O (stereo not given),-4.39%
15,CC(=O)OC(C)=O,-4.96%
16,C=CC(=O)OCC1CCCO1 (stereo not given),5.32%
17,CCC(=O)Oc1ccc2c(c1)CC[C@@H]1[C@@H]2CC[C@@]2(C)[C@H]1C[C@@H](OC(=O)CC)[C@@H]2OC(=O)CC,-1.36% [at 35.3 µM]
18,CC(=O)OC1CCCCC1C(C)(C)C (stereo not given),-3.67%
19,c1ccc2c(CC3=NCCN3)cccc2c1,-20.2% [at 35.3 µM]
20,CC1(C)Oc2ccc(C#N)cc2[C@@H](N2CCCC2=O)[C@@H]1O,-0.697% [at 35.3 µM]
